# Source: PubChem BioAssay
# Sampled rows, rich in hits. Any-hit rate of the full collection: about 0.86%.
# RECQ1 helicase = RECQ1 (human) helicase inhibition. P46063. RECQ1 DNA unwinding, red fluorescence kinetic read. Potency, µM (doses to about 57.3 µM), without a hit: at the highest dose activity, negative = inhibition, actives largely listed as inhibitors. hit rate 0.54% among 240,000. AID 2549;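 further: plate controls were vehicle for no effect and no enzyme for full effect; nearly all actives have a fitted effect of over 30% in size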
#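 50 nM RECQ1T1 preincubated 15 min with compound in Tris pH 8.0 buffer with MgCl2, DTT, Tween-20 and 2.5 ug/ml poly(dI-dC); started with 200 nM TAMRA/BHQ-2 forked duplex and 2 mM ATP. Unwinding read as fluorescence (525/598 nm), two reads 2 h apart.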
# BLM helicase inh = inhibitors of human Bloom syndrome helicase BLM; P54132; recombinant BLM DNA unwinding, fluorescence dequenching; Potency, µM (top dose mostly 56.1 µM), for inactives: at the highest dose activity change, negative = inhibition, hits mostly inhibitors; hit rate 0.2% among 350,000; AID 2528;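 further: plate controls were vehicle for no effect and no enzyme for full effect; nearly all actives have a fitted effect of over 35% in size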
# APE1 inh = inhibitors of human APE1 endonuclease; P27695; recombinant APE1, TAMRA/BHQ-2 abasic DNA cleavage fluorescence; Potency, µM (titrated, usually from 65.8 µM), for inactives: top-dose activity change, negative = inhibition, usual class: inhibitors; hit rate 0.35% among 350,000; AID 2517;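 further: plate controls were vehicle for no effect and reference inhibitor for full effect; nearly all actives have a fitted effect of over 55% in size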
#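 Kinetic fluorescence read (525 ex/598 em nm, three reads 60 s apart) of AP-site incision; signal = third minus first read. Enzyme 0.75 nM, dual-labelled THF duplex 50 nM, compound preincubation 15 min RT.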
# FEN1 inh = blocks human flap endonuclease 1. hit rate 0.35% among 390,000. AID 588795. Recombinant FEN1 flap cleavage, fluorescence, 15 min. Potency, µM (titrated, usually from 114 µM), without a hit: top-dose activity change, negative = inhibition, actives largely listed as inhibitors. P39748; further: nearly all actives have a fitted effect of over 65% in size
#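 Reaction started by adding substrate (50 nM final) to 10 nM enzyme after 15 min room-temperature compound preincubation. Reads at 0 and 15 min, with data normalized and fitted to a four-parameter Hill equation.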
# GLS inhibitor = glutaminase GLS (human) inhibition; O94925; Potency, µM (titrated, usually from 45.5 µM), inactives show top-dose activity change, negative = inhibition, most hits filed as inhibitors; hit rate 0.21% among 410,000; GLS enzymatic activity, qHTS titration
#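 Compounds were pin-transferred onto hKGA, after which L-glutamine (1 mM solution) and a detection mix of glutamate oxidase, HRP and Amplex Red were added. Initial and 30 min RT fluorescence reads were collected.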
# Tb PGK inh = inhibitors of T. brucei phosphoglycerate kinase. P07378. Potency, µM (highest dose often 57.5 µM), without a hit: at the top dose activity change, negative = inhibition, hits mostly inhibitors. hit rate 0.043% among 380,000. AID 602233. PGK/GAPDH coupled, Kinase-Glo luminescence, 60 min; further: nearly all actives have a fitted effect of over 60% in size
#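 Recombinant glycosomal PGK reaction used 1,3-bisphosphoglycerate generated in-well by GAPDH (100nM final) in 100mM TEA pH 7.6, 5mM MgCl2, 0.01% Tween-20. After 60 minutes at room temperature, ATP was read by Kinase-Glo Plus luminescence end-point.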
# Active calls of the source: *; i = inactive; ? = inconclusive; / = no result shown; [ ] = remark or other dose. The call rests on the fitted dose curve; in most records, active means well fitted curve in the direction sought with a large enough effect; inconclusive means small, poorly fitted or top-dose-only effect, or another doubt; inactive means no such curve, though single readings can be large; an effect the other way counts as inactive or inconclusive. Unless noted, on the % scale 0 is the no-effect control and ±100 the full control effect; potency means the concentration at half of the fitted maximal effect.
SMILES,RECQ1 helicase,BLM helicase inh,APE1 inh,FEN1 inh,GLS inhibitor,Tb PGK inh
O=C1CS(=O)(=O)C2(C(=O)N(Cc3cccc(F)c3)c3ccccc32)N1c1ccccc1 (stereo unspecified),/,-8%,/,0%,5%,2%
C=N[C@@H](C(=O)N[C@@H]1C(=O)N2[C@@H]1SC(C)(C)[C@@H]2C(=O)O)c1ccccc1,/,/,-1%,/,/,/
O=C(NCCO)Nc1ccc2nc(-c3ccco3)c(-c3ccco3)nc2c1,i,?,-3%,/,/,/
CCOC(=O)c1cc2c(=O)n3ccccc3nc2n(Cc2ccco2)c1=NC(=O)c1ccc(Br)cc1,/,-2%,/,35µM*,1%,-11%
O=C(O)c1ccccc1SC1CC(=O)N(c2cccc3ccccc23)C1=O (stereo unspecified),-1%,-3%,3%,-2%,-1%,0%
CN(C)CC1CC/C(=C\c2ccc(O)cc2)C1=O (stereo unspecified),/,/,/,56µM*,3%,i
O=S(=O)(Nc1cc(Sc2ncn[nH]2)c(O)c2ccccc12)c1ccccc1,-7%,28µM*,3%,20µM*,0%,-11%
CC(=O)/C(N=Nc1ccc(C(=O)O)cc1[N+](=O)[O-])=C(\C)O,i,4%,10µM*,-5%,-18%,-27%
Cc1ccccc1NC(=S)NC(=O)/C=C/c1ccco1,/,-9%,-2%,79µM*,11%,-12%
Cc1cccc2cc(C#N)c(SCCN3CCCCC3)nc12,/,/,/,50µM*,3%,-19%
CC(=O)Oc1ccc(N2C(=O)C3C(C2=O)C(C(=O)c2ccc(Cl)cc2)N2CCCC32)cc1 (stereo unspecified),-4%,1%,7%,-2%,1%,-1%
C/C=C\C1=C(CO)C(=O)[C@@H]2OC2C1=O (stereo partly specified),3.5µM*,-5%[12.4 µM],1.6µM*,/,/,/
CCNc1nc(NCC)n2c(SCC(=O)Nc3ccccc3C(F)(F)F)nnc2n1,/,/,21µM*,4%,1%,-23%
CN(C)c1oc(-c2cccc3ccccc23)nc1C#N,/,/,52%,/,/,/
CC(=O)Oc1ccc2c(c1)CC[C@@H]1[C@@H]2CC[C@]2(C)[C@@H](O)CC[C@@H]12,/,/,13%,/,/,/
O=[N+]([O-])c1ccc2c(c1)C=CC2,/,/,/,-20%,/,/
CCOC(=O)c1c(NC(=O)c2ccccc2Cl)sc2c1CCc1ccccc1-2,-11%,-6%,16%,-10%,10µM*,-1%
COP(=O)(OC)c1ccc(NCc2cc(O)ccc2O)cc1,/,/,/,79µM*,?,-3%
Cc1ccc(NC(=O)CN2C(=O)S/C(=C/c3ccc(-c4cccc(C(=O)O)c4)o3)C2=O)cc1,i,-24%,?,20µM*,?,10µM*
O=S(=O)(c1ccc(Oc2ccc3c(c2)OCO3)c(S(=O)(=O)N2CCOCC2)c1)N1CCOCC1,/,/,/,-11%,/,/
O=C(/C=C/c1ccco1)Nc1nc(-c2ccccn2)cs1,-1%,-23%,1%,18µM*,-18%,-10%
C=CCn1c(SCC(=O)NCC2CCCO2)nc2scc(-c3ccc(OC)cc3)c2c1=O (stereo unspecified),/,-4%,8%,2%,4%,-1%
CCOC(=O)c1cc2c(=O)n3cccc(C)c3nc2n(Cc2ccco2)c1=NC(=O)c1cccnc1,?,-16%,11%,-21%,-17%,-10%
CC1CCCCN1c1ccc(N)cc1C(N)=O (stereo unspecified),-14%,-9%,5%,1%,2µM*,5%
Cc1cc(Cl)nc2nc(Cl)ccc12,/,/,/,-24%,/,/
SMILES,RECQ1 helicase,BLM helicase inh,APE1 inh,FEN1 inh,GLS inhibitor,Tb PGK inh
O=c1c(C(c2ccccc2)c2c(O)sc3ccccc3c2=O)c(O)sc2ccccc12,32µM*,?,-9%,5%,8%,-7%
CCOc1ccccc1NC(=O)c1nc(SCc2ccccc2F)ncc1Cl,/,/,/,-6%,/,/
CC[N+](C)(C(=O)O)/C(=C\c1ccccc1)c1ccnc2ccccc12 (stereo unspecified),/,/,/,-13%,/,/
CCN(CC)CCOC(=O)c1ccc(NC(=O)CCCN2C(=O)S/C(=C/c3ccc(OC)cc3)C2=S)cc1,/,-7%,34µM*,?,7%,i
Cc1nc2c(c(=O)n1CCC1=CCCCC1)c1nc3ccccc3nc1n2/N=C/c1ccco1,28µM*,-23%,?,-32%,-4%,-10%
Cc1cc(-c2ccc(N=Nc3c(S(=O)(=O)O)cc4cc(S(=O)(=O)O)cc(N)c4c3O)c(C)c2)ccc1N=Nc1c(S(=O)(=O)O)cc2cc(S(=O)(=O)O)cc(N)c2c1O,/,-83%,0.47µM*,/,16%,/
C#CCOCCOCCOCCNc1nc(N2CCN(C(=O)CCCCCCCCCCNC(=O)[C@H]([C@@H](C)CC)n3cc(CCCCCN)nn3)CC2)nc(N2CCN(C(=O)CCCCCCCCCCNC(=O)[C@@H]([C@H](C)O)n3cc(C)nn3)CC2)n1,/,/,-98%,56µM*,?,11%
O=C(COc1ccc(/C=C\[N+](=O)[O-])cc1)N1CCOCC1,32µM*,0%,?,20%,-20%,3%
C/C=C/C=C/C(=O)[C@@H]1[C@@H]([C@]2(C)OC(=O)C(C)=C2O)[C@H]2/C(=C(O)/C=C/C=C/C)C(=O)[C@]1(C)C(=O)C2(C)O (stereo partly specified),-13%,-3%,?,?,10µM*,?
C/C=C\C=C/C(=O)Nc1cccc(C2=NOC3(C2)C[C@@H](C(N)=O)N(C(=O)/C=C/CC)C3)c1 (stereo partly specified),i,-6%,-2%,-14%,-23%,4%
CC(=O)N[C@H]1[C@H](O[C@@H]2c3ccc(c(Cl)c3)Oc3cc4cc(c3O[C@@H]3O[C@H](CO)[C@@H](O)[C@H](O)C3C)Oc3ccc(cc3Cl)C[C@H]3NC(=O)[C@@H](N)c5ccc(O)c(c5)Oc5cc(O)cc(c5)[C@H](NC3=O)C(=O)N[C@H]4C(=O)N[C@H]3C(=O)N[C@@H]2C(=O)N[C@@H](C(=O)O)c2cc(O)cc(O[C@H]4O[C@H](CO)[C@@H](O)C(O)[C@@H]4O)c2-c2cc3ccc2O)O[C@H](CO)[C@@H](O)[C@@H]1O (stereo partly specified),/,1%[21.4 µM],/,/,16µM*,/
Cc1nnc(-c2cccc(Br)c2)c2cn(-c3ccc(Br)cc3)nc12,i,-7%,14%,?,-6%,-5%
O=C(N/N=C/c1ccc(O)c(O)c1)c1cc(-c2ccccc2)nc2ccccc12,/,-8%,-14%,-8%,13µM*,-2%
C=C1[C@@H]2CC[C@@H](C2)C1(C)C,/,/,-1%,/,/,/
N#Cc1nc(-c2ccccc2)cc(-c2ccccc2)n1,/,/,/,13%,/,/
COc1ccc2cc([C@H](C)CO)ccc2c1,/,/,-1%,/,/,/
N#C/C(=C\c1ccc(-c2ccc(Cl)c(C(=O)O)c2)o1)c1nc2ccccc2[nH]1,/,?,27µM*,-33%,?,?
